High-throughput results from PubChem BioAssay.
TDP1 cell CPT: growth inhibition of DT40 Tdp1-/-;hTDP1 cells with camptothecin (screen for TDP1 inhibitors) | chicken DT40 Tdp1-/-;hTDP1 cells + 20 nM CPT, ATP luminescence, 48 h | Potency, µM (top dose mostly 46.2 µM), without a hit: top-dose activity change, negative = growth inhibition, hits mostly inhibitors | hit rate 12% among 420,000; also: nearly all actives have a fitted effect of over 55% in size
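Chicken DT40 Tdp1-/- cells complemented with human TDP1, 400 cells/well, exposed to compounds plus 20 nM camptothecin for at least 48 h at 37 C; viability read as ATP content by CellTiter-Glo luminescence.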
KB-3-1 cytotox: kills parental KB-3-1 adenocarcinoma cells | KB-3-1 viability, CellTiter-Glo ATP luminescence, 72 h | Potency, µM (highest dose often 46.1 µM), most hits filed as cytotoxic | hit rate 1.4% among 400,000; also: nearly all actives have a fitted effect of over 60% in size
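Cells are dispensed, compounds pinned in, plates held at 37 °C for 72 h, then CellTiter-Glo is added and luminescence read after 10 minutes. Cell line: parental KB-3-1 in phenol-red-free DMEM, 10% FBS.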
KB-V1 cytotox: kills drug-selected multidrug resistant KB-V1 cells | KB-V1 MDR cells viability, CellTiter-Glo, 72 h | Potency, µM (titrated, usually from 46.1 µM), most hits filed as cytotoxic | hit rate 3.4% among 400,000 | AID 1347076; also: nearly all actives have a fitted effect of over 60% in size
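KB-V1 cells (P-gp-expressing MDR subline of KB-3-1) in phenol-red-free DMEM with 10% FBS were exposed to library compounds over a concentration series for 72 h at 37 degrees C. Viability read by CellTiter-Glo luminescence; concentration-effect curves fitted after normalization.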
HT1080NT lethal: kills 2HG-producing HT-1080-NT fibrosarcoma cells; HT-1080-NT fibrosarcoma viability, CellTiter-Glo ATP luminescence, 48 h; Potency, µM (top dose mostly 46.1 µM), for inactives: at the highest dose activity, negative = less viability, usual class: cytotoxic; hit rate 1.6% among 360,000; AID 686970;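 also: NT is the 2HG producing partner of a matched IDH1 knockdown line; 0% = DMSO-treated cells and -100% = media-only wells without cells; nearly all actives have a fitted effect of over 55% in size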
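Viability of the 2HG-overproducing fibrosarcoma line after 48 hours of compound exposure at 37 degrees C was determined by luminescence with CellTiter-Glo, and concentration-effect curves were then fitted and categorized.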
HT1080 IDH1KD tx: HT-1080 IDH1 knockdown cell toxicity (counter line); Potency, µM (doses to about 46.1 µM), for the others: at the highest dose activity, negative = toxicity, actives largely listed as cytotoxic; hit rate 2% among 360,000; HT-1080 IDH1 knockdown viability, ATP luminescence, 48 h;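 also: 0% = DMSO wells and -100% = cell-free medium wells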
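Cytotoxicity counter-line: IDH1KD HT-1080, 48 h, CellTiter-Glo. Curves classed by r2, magnitude and activity.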
TDP1 cell noCPT: qHTS for Inhibitors of human tyrosyl-DNA phosphodiesterase 1 (TDP1): qHTS in cells in absence of CPT; DT40 Tdp1-/- hTDP1 cells, no CPT, ATP luminescence, 48 h; Potency, µM (highest dose often 46.2 µM), inactives show at the top dose activity change, negative = growth inhibition, actives largely listed as inhibitors; hit rate 15% among 420,000; AID 686978, 2013; also: nearly all actives have a fitted effect of over 55% in size
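Cells were dispensed at 400 per well, compounds added by pin tool, plates incubated ≥48 hr at 37 °C, then CellTiter-Glo added for 30 min at room temperature before luminescence reading. Line: DT40 Tdp1-/- complemented with hTDP1; camptothecin omitted.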
An asterisk follows results filed as active. Sampled rows, rich in hits. Any-hit rate of the full collection: about 19%. Calls follow the shape of the dose curve; as a rule, active = well fitted curve in the direction sought with a large enough effect; inconclusive = small, poorly fitted or top-dose-only effect, or another doubt; inactive = no such curve, though single readings can be large; an effect the other way counts as inactive or inconclusive. Unless noted, % is scaled to controls: 0 for no effect and ±100 for the full control effect; potency is read from the fitted curve at half-maximal effect.

Screening COc1ccc(C2C=C(c3ccccc3)Nc3nc(NS(=O)(=O)c4ccccc4)nn32)cc1 (stereo not drawn) returned TDP1 cell CPT inconclusive, KB-3-1 cytotox inactive, KB-V1 cytotox inactive and TDP1 cell noCPT inconclusive.
Screening O=C1NC[C@@H](c2ccccc2)OC(=O)[C@H](Cc2ccc(F)cc2)C/C=C\C[C@H]1CC(=O)N(CCO)Cc1ccccc1 returned TDP1 cell CPT 21µM*, KB-3-1 cytotox inactive, KB-V1 cytotox inactive, HT1080NT lethal -3%, HT1080 IDH1KD tx 4% and TDP1 cell noCPT 16µM*.
For COc1ccc(-n2c(SCc3nc(-c4ccc(Cl)cc4)no3)nnc2-c2ccncc2)cc1 the results were TDP1 cell CPT inconclusive, KB-3-1 cytotox inactive, KB-V1 cytotox inconclusive and TDP1 cell noCPT inconclusive.
`O=C(COC(=O)Cc1ccccc1F)NNC(=O)c1ccc([N+](=O)[O-])cc1` gave TDP1 cell CPT -10%, KB-3-1 cytotox inactive, KB-V1 cytotox inactive, HT1080NT lethal 4%, HT1080 IDH1KD tx 5% and TDP1 cell noCPT -11%.
COC(=O)c1ccc(CSc2nc3c(cnn3-c3ccc(C)c(C)c3)c(=O)[nH]2)o1 was read as TDP1 cell CPT inconclusive, KB-3-1 cytotox inactive, KB-V1 cytotox inactive, HT1080NT lethal 7%, HT1080 IDH1KD tx 1% and TDP1 cell noCPT 26µM*.
O=S(=O)(Cc1ncc(C(F)(F)F)cc1Cl)c1ccccc1 was read as TDP1 cell CPT 23µM*, KB-3-1 cytotox inconclusive, KB-V1 cytotox inconclusive, HT1080NT lethal -21%, HT1080 IDH1KD tx inconclusive and TDP1 cell noCPT inconclusive.
CCCNC(=O)CNC(=S)N(Cc1cc(OC)c(OC)c(OC)c1)C1CCCC1 was read as TDP1 cell CPT -17%, KB-3-1 cytotox inactive, KB-V1 cytotox 16µM*, HT1080NT lethal 4%, HT1080 IDH1KD tx 1% and TDP1 cell noCPT -3%.
For CN=c1nc(-c2ccccc2)n(-c2ccccc2)s1 the results were TDP1 cell CPT 4.6µM*, KB-3-1 cytotox inactive, KB-V1 cytotox inactive, HT1080NT lethal 22%, HT1080 IDH1KD tx 5% and TDP1 cell noCPT 6.5µM*.
Screening CCOc1cc2c(cc1OCC)C(c1ccccc1)N(c1ccccc1)C(=O)C2 (stereo not drawn) returned TDP1 cell CPT 16µM*, KB-3-1 cytotox inactive, KB-V1 cytotox inactive, HT1080NT lethal inconclusive, HT1080 IDH1KD tx inconclusive and TDP1 cell noCPT 16µM*.
Screening Cc1ccc(-c2[nH]c3ccccc3c2C(C[N+](=O)[O-])c2ccco2)cc1 (stereo not drawn) returned TDP1 cell CPT inconclusive, KB-3-1 cytotox inactive, KB-V1 cytotox 21µM*, HT1080NT lethal 16µM*, HT1080 IDH1KD tx inconclusive and TDP1 cell noCPT inconclusive.
`COc1cc(C#Cc2c(C=O)n(C)c3ccccc23)cc(OC)c1` gave TDP1 cell CPT inconclusive, KB-3-1 cytotox inconclusive, KB-V1 cytotox inactive, HT1080NT lethal 0%, HT1080 IDH1KD tx 13% and TDP1 cell noCPT 23µM*.
`COc1cc(OC)c(OC)cc1CN1CCCC(c2[nH]ncc2-c2cccc(C(F)(F)F)c2)C1` (stereo not drawn) gave TDP1 cell CPT inconclusive and TDP1 cell noCPT 23µM*.
`CCOC(=O)C1=CCN(S(=O)(=O)c2ccccc2C)C1c1ccccc1` (stereo not drawn) gave TDP1 cell CPT 29µM*, KB-3-1 cytotox inactive, KB-V1 cytotox inactive, HT1080NT lethal -24%, HT1080 IDH1KD tx -11% and TDP1 cell noCPT 18µM*.
O=[N+]([O-])c1cccnc1Sc1ccc(F)cc1 was read as TDP1 cell CPT -2%, KB-3-1 cytotox inactive, KB-V1 cytotox inactive, HT1080NT lethal 15%, HT1080 IDH1KD tx -6% and TDP1 cell noCPT -18%.
CC(NC(=O)CSc1ncccn1)c1ccc(Cl)cc1Cl (stereo not drawn) was read as TDP1 cell CPT -5%, KB-3-1 cytotox inactive, KB-V1 cytotox inactive, HT1080NT lethal 7%, HT1080 IDH1KD tx 7% and TDP1 cell noCPT inconclusive.
For COc1ccc(Cl)cc1CNC[C@H]1O[C@@H](n2cnc3c(=O)[nH]c(N)nc32)[C@H](O)[C@@H]1O the results were TDP1 cell CPT -13%, KB-3-1 cytotox inactive, KB-V1 cytotox inactive, HT1080NT lethal -3%, HT1080 IDH1KD tx 18% and TDP1 cell noCPT -2%.
Screening C/C(=N\NC(=O)c1cccc([N+](=O)[O-])c1)c1ccco1 returned TDP1 cell CPT -1%, KB-3-1 cytotox inactive, KB-V1 cytotox inactive, HT1080NT lethal 18%, HT1080 IDH1KD tx 18% and TDP1 cell noCPT 6%.
O=S(=O)(Nc1cccc(-n2cnnn2)c1)c1cc(Br)ccc1Br was read as TDP1 cell CPT -7%, KB-3-1 cytotox inactive, KB-V1 cytotox 5.8µM*, HT1080NT lethal -20%, HT1080 IDH1KD tx -25% and TDP1 cell noCPT 6%.
`CCCC(=O)Nc1nnc(S(=O)(=O)N(CC(C)C)c2ccccc2)s1` gave TDP1 cell CPT 6%, KB-3-1 cytotox inactive, KB-V1 cytotox inactive, HT1080NT lethal 5%, HT1080 IDH1KD tx 23% and TDP1 cell noCPT 11%.
Screening Cc1cccc(CN(C)C[C@@H]2OCc3cnnn3CCCC(=O)N([C@H](C)CO)C[C@H]2C)c1 returned TDP1 cell CPT -4%, KB-3-1 cytotox inactive, KB-V1 cytotox inactive, HT1080NT lethal 0%, HT1080 IDH1KD tx 7% and TDP1 cell noCPT -26%.
`O=C(Nc1cn(-c2ccccc2)nc1-c1ccc(F)cc1)c1ccccc1` gave TDP1 cell CPT 21µM*, KB-3-1 cytotox inactive, KB-V1 cytotox 16µM*, HT1080NT lethal 0%, HT1080 IDH1KD tx 1% and TDP1 cell noCPT 18µM*.
Screening O=C1NN(c2ccccc2)C(=O)/C1=C/c1coc2ccccc2c1=O returned TDP1 cell CPT inconclusive, KB-3-1 cytotox inconclusive, KB-V1 cytotox inactive, HT1080NT lethal 1%, HT1080 IDH1KD tx -2% and TDP1 cell noCPT inconclusive.
`Cc1cccc([C@@H]2[C@@H]3C(=O)N(Cc4ccccc4)C(=O)[C@@H]3[C@]3(CC(C)C)C(=O)N(c4cccc(F)c4)C(=O)N23)c1` gave TDP1 cell CPT inconclusive, KB-3-1 cytotox inactive, KB-V1 cytotox inactive, HT1080NT lethal 4%, HT1080 IDH1KD tx 2% and TDP1 cell noCPT inconclusive.
`Cc1cc(C(F)(F)F)c2c(N)c(C(=O)Nc3c(Cl)cccc3Cl)sc2n1` gave TDP1 cell CPT inconclusive, KB-3-1 cytotox inactive, KB-V1 cytotox inactive and TDP1 cell noCPT inconclusive.
Cc1cccc(-c2cc(NC(=O)C(C)(C)C)n(-c3ccccc3)n2)c1 was read as TDP1 cell CPT -29%, KB-3-1 cytotox inactive, KB-V1 cytotox inactive and TDP1 cell noCPT inconclusive.
